Screens (PubChem BioAssay)
Shown are actives, neighbours in structure and some others; about 15% of the full set was active somewhere.
SARS PLpro yeast – SARS-CoV PLP inhibition in yeast; S. cerevisiae expressing SARS-CoV PLpro, growth rescue; Potency, µM (titrated, usually from 32.9 µM), actives largely listed as activators; 330,000 compounds, 0.19% hits; AID 485353; calls by dose curve; note: nearly all actives have a fitted effect of over 55% in size
HCV inhibitor – HCV inhibition. AID 651820. Potency, µM (series often up to 41.8 µM), hits mostly inhibitors. 340,000 compounds, 3.4% hits. Huh7.5.1 HCVcc-Cre infection, luciferase reporter, 44 h
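Cells (1,000/well) were plated 4 h before compound, then infected with HCVcc-Cre virus (~0.5 moi). After 44 h further culture, infection was read as luciferase luminescence following a 15 min substrate incubation at room temperature.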
Pf growth 96h – P. falciparum growth inhibition at 96 hour, primary screen for plastid delayed-death inhibitors; P. falciparum luciferase reporter growth, 96 h; Potency, µM (doses to about 28.7 µM), usual class: inhibitors; 320,000 compounds, 6.9% hits; AID 504834
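Erythrocytes infected with luciferase-expressing P. falciparum were dispensed at 2% hematocrit and 0.05% parasitemia (final), then incubated with compounds 96 hours at 37 C in 5% CO2. Luminescence after detection reagent addition reported growth.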
Sm TGR inh – blocks Schistosoma mansoni thioredoxin glutathione reductase | Q962Y6 | AID 485364 | 360,000 compounds, 3% hits | Potency, µM (doses to about 114 µM), hits mostly inhibitors | purified TGR, DTNB reduction, TNB absorbance 405 nm; note: nearly all actives have a fitted effect of over 60% in size
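First, TGR (20 nM dispensed) and NADPH were mixed with compound. Second, a 15 min room-temperature incubation followed. Third, further NADPH and then DTNB were added to start the reaction. Finally, TNB absorbance was monitored kinetically.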
HCMV antiviral – human cytomegalovirus inhibition. 410,000 compounds, 4.5% hits. HFF cells, HCMV-luciferase reporter, 72 h; hits give low values. activity change, negative = inhibition, % at 57.5 µM; in the data active = activity change below about -60%; inconclusive = no clear call, values can overlap the other calls; inactive = above about -39%
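Inhibition of viral replication was scored as loss of reporter luminescence in HFFs infected with HCMV-luciferase (MOI 1 PFU/cell) for 72 h; compounds tested at 2 doses, normalized to buffer and Salinomycin controls.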
Pf growth 48h – P. falciparum growth inhibition at 48 hours (one generation); P. falciparum luciferase growth in erythrocytes, 48 h; Potency, µM (doses to about 28.7 µM), actives largely listed as inhibitors; 310,000 compounds, 5.9% hits
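Cell-based growth assay: transgenic P. falciparum expressing firefly luciferase, cultured in red cells within RPMI 1640 containing 0.5% w/v Albumax, 24 mM bicarbonate and gentamycin. A drop in luciferase activity indicates inhibition.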
Large screens that a line does not name were inactive. Unless noted, calls come from the whole dose curve; as a rule, active = well fitted curve in the direction sought with a large enough effect; inconclusive = small, poorly fitted or top-dose-only effect, or another doubt; inactive = no such curve, though single readings can be large; an effect the other way counts as inactive or inconclusive.

COC(=O)c1ccc(CN2C(=O)C3CCCCC3C2=O)o1 (stereo not given)	Pf growth 48h 3.3µM
OCCN1CCN(c2ncnc3c2sc2nc(N4CCOCC4)c4c(c23)CCC4)CC1	HCV inhibitor 11µM, Pf growth 48h 13µM
COc1ccccc1NC(=O)N(Cc1ccco1)Cc1cc2cccc(C)c2[nH]c1=O	Pf growth 96h 13µM, Pf growth 48h inconclusive
COc1cccc(CN(CCC(C)C)S(=O)(=O)c2cc(Br)ccc2Br)c1	none (no result: SARS PLpro yeast, Pf growth 96h, Sm TGR inh, Pf growth 48h)
CCOc1ccc(NC(=S)c2ccncc2)cc1	HCV inhibitor inconclusive, Pf growth 96h 9.3µM, HCMV antiviral inconclusive
CCc1ccc(N2C(=O)NC(=O)/C(=C\c3cc(C)n(-c4cc(C(=O)O)cc(C(=O)O)c4)c3C)C2=O)cc1	Sm TGR inh 8.9µM
CCn1c(COc2ccc(C)cc2)nnc1SCc1nc2ccccc2[nH]1	HCV inhibitor 14µM, Pf growth 96h inconclusive, HCMV antiviral -65, Pf growth 48h inconclusive
CC(=O)c1sc(NC(=O)C2CCN(c3ncnc4sc(C)c(C)c34)CC2)nc1-c1ccccc1	HCV inhibitor inconclusive, Pf growth 96h inconclusive, Pf growth 48h 9.3µM (no result: SARS PLpro yeast)
COc1ccc(/C=N/NC(=O)c2nnn(-c3nonc3N)c2-c2cccc(OC)c2)cc1	Pf growth 48h inconclusive
CCCN1CCC(NC(=S)Nc2ccc(C(=O)OCC)cc2)CC1	HCV inhibitor inconclusive, Pf growth 48h 11.7µM
C#CCNC(=O)C1=C[C@H](c2csc3ccccc23)[C@@H](CCCO)[C@H](OCC)O1	Pf growth 96h inconclusive
CC(C)N(Cc1ccccc1)C(=S)Nc1cccnc1	Pf growth 96h 7.4µM, Pf growth 48h inconclusive
C[C@@H]1CNC(=O)c2c(C(=O)N[C@H](C)c3ccccc3)ncn21	none (no result: SARS PLpro yeast, HCV inhibitor, Pf growth 96h, Sm TGR inh, Pf growth 48h)
O=c1c(Cl)c(NCc2ccccc2)cnn1C12CC3CC(CC(C3)C1)C2	Pf growth 96h 10µM, HCMV antiviral -61, Pf growth 48h inconclusive
Cc1cccc2c1N(CCCOc1ccccc1)C(=O)C2=O	none
COc1cccc(CNC(=O)CCC2CCCN(c3cc(C)nc(N4CCCC4)n3)C2)c1 (stereo not given)	Pf growth 96h 12µM, Pf growth 48h inconclusive
COCCN(Cc1ccccc1)C(=O)c1cc(-c2ccc(OC)c(OC)c2)nc2ccccc12	HCV inhibitor inconclusive, Pf growth 96h inconclusive, Pf growth 48h 9.3µM
COCCNC(=O)c1ccc(-c2nc(CS(=O)(=O)c3ccccc3)c(C)o2)cc1	Sm TGR inh 22µM (no result: SARS PLpro yeast, HCV inhibitor, Pf growth 96h, Pf growth 48h)
COc1ccccc1OCC(=O)NCCNC(=O)COc1ccccc1OC	Pf growth 96h 2.3µM, Pf growth 48h inconclusive
CS(=O)(=O)c1sc(C#N)c2c1C(=O)CC(c1ccccc1)C2 (stereo not given)	HCV inhibitor inconclusive, Pf growth 96h inconclusive, Sm TGR inh 0.316µM, HCMV antiviral -104.4, Pf growth 48h 11.7µM
Cc1ccc(NC(=O)/C=C/C(=O)O)c(NC(=O)c2ccccc2)c1	none
COC(=O)/C=c1/s/c(=C(\C#N)C(=O)NCc2ccco2)n(-c2ccccc2)c1=O	Pf growth 96h 6.6µM
CCCNC(=O)Cn1c(=O)/c(=C/c2ccc(-c3ccc([N+](=O)[O-])cc3)o2)s/c1=C\C(=O)C(C)(C)C	HCV inhibitor inconclusive, HCMV antiviral -96 (no result: SARS PLpro yeast, Pf growth 96h, Sm TGR inh, Pf growth 48h)
O=C(NCc1nnc(SCC(=O)N2CCCC2)o1)c1c(F)cccc1Cl	SARS PLpro yeast inconclusive
Nc1[nH]c(C(=O)c2ccccc2)c(-c2cccc3ccccc23)c1C(=O)NCc1ccccc1	none (no result: SARS PLpro yeast, HCV inhibitor, Pf growth 96h, Sm TGR inh, Pf growth 48h)
C#CCOCCOCCOCCNc1nc(N2CCN(C(=O)Cn3cc(CCCN=C(N)N)nn3)CC2)nc(N2CCN(C(=O)[C@H](CCCCN)n3cc(CC(C)O)nn3)CC2)n1 (stereo not given in full)	Pf growth 96h inconclusive, Pf growth 48h inconclusive
C#CCOCCOCCOCCNc1nc(N2CCN(C(=O)Cn3cc(CCCCN)nn3)CC2)nc(N2CCN(C(=O)[C@H](C)n3cc(CCCN=C(N)N)nn3)CC2)n1	Pf growth 96h 0.117µM (no result: HCMV antiviral)
COc1ccc(/C=C2\SC(=S)N(CCC(=O)N3CCCCC3)C2=O)cc1	none
COc1cc(Br)c(C(C)NC(=O)c2ccccc2)cc1OC (stereo not given)	Pf growth 96h 11.7µM, Pf growth 48h 13.1µM
CC1(Cc2cccc(F)c2)C(=O)Nc2ccc(-c3cccnc3)cc21 (stereo not given)	HCMV antiviral -74 (no result: SARS PLpro yeast, HCV inhibitor, Pf growth 96h, Sm TGR inh, Pf growth 48h)
CCOC(=O)C1=C(C)N=C2SC(C)C(=O)N2C1c1ccc(OCC)c(OCC)c1 (stereo not given)	Pf growth 48h 11.7µM
CC(C)c1ccc(NC(=O)COC(=O)c2cc(=O)[nH]c3ccccc23)cc1	none
CCOC(=O)C1=C(C)N=c2s/c(=C3\C(=O)Nc4ccccc43)c(=O)n2C1c1ccc2c(c1)OCO2 (stereo not given)	Sm TGR inh 4µM (no result: Pf growth 96h)
CC(=O)c1ccc(OCc2nnn(CC(=O)O)c2-c2ccccc2)cc1	none (no result: SARS PLpro yeast, HCV inhibitor, Pf growth 96h, Sm TGR inh, Pf growth 48h)
CCOc1ccc(N(CC(=O)N2CCN(c3ccccc3F)CC2)S(=O)(=O)c2c(C)noc2C)cc1	Pf growth 48h inconclusive
O=C(C#Cc1ccccc1)c1cccc([N+](=O)[O-])c1	HCV inhibitor inconclusive, Sm TGR inh 0.251µM (no result: Pf growth 48h)
Oc1ccc(Br)cc1/C=N/N1CCN(Cc2ccccc2)CC1	none
Cc1cc(OCC(=O)N[C@@H](CSCc2ccccc2)C(=O)O)c2c(C)c(C)c(=O)oc2c1	Pf growth 96h 10.4µM, Pf growth 48h inconclusive
Cc1ccc(C2CC2c2n[nH]c(=S)n2-c2cccc(Cl)c2)cc1 (stereo not given)	none
CCc1ccc(NC(=O)C2CCN(S(=O)(=O)c3ccc4[nH]c(=O)ccc4c3)CC2)cc1	Pf growth 96h inconclusive
CC(C)Oc1ccc(CNC(=O)C2=Cc3ccccc3OC2)cc1	none (no result: SARS PLpro yeast, HCV inhibitor, Pf growth 96h, Pf growth 48h)
CN(CC(=O)Nc1ccc(F)c(F)c1F)C(=O)CCN1C(=O)C2CCCCC2C1=O (stereo not given)	none
CCC(Cc1ccccc1)NC(=O)Cn1ncc2c3ccccc3n(Cc3ccc(F)cc3)c2c1=O (stereo not given)	HCMV antiviral inconclusive (no result: SARS PLpro yeast, HCV inhibitor, Pf growth 96h, Pf growth 48h)
O=C(CN(Cc1ccco1)S(=O)(=O)c1cccs1)Nc1ccccc1C(F)(F)F	Pf growth 96h inconclusive, Sm TGR inh 20µM
O=C1CC(Cc2ccccc2)C(=O)N1c1ncccn1 (stereo not given)	Pf growth 96h inconclusive, Sm TGR inh 50µM
Cc1ccc(NC(=O)Nc2cc(C(F)(F)F)c[nH]c2=O)cc1	none
Cc1ccc(C)n1-c1ccc(C(=O)NCc2ccncc2)cc1	Pf growth 96h inconclusive, Sm TGR inh 22µM, HCMV antiviral inconclusive, Pf growth 48h inconclusive
